# Source: PMC7862700, “An all-to-all approach to the identification of sequence-specific readers for epigenetic DNA modifications on cytosine”
# Legend:
# Test in all cases: DAPPL (digital affinity profiling via proximity ligation, sequencing); 10 mM Tris-HCl pH 7.5, 50 mM NaCl, 1 mM DTT, 4% glycerol, room temperature, 30 min; GST-TFs on glutathione beads, 16-mer random dsDNA library, 0.1% formaldehyde crosslink after washing; high values mean tight binding
# Details in all cases: protein: recombinant; tags: N-terminal GST; dsDNA, one strand shown
# FLI1 = molecular target: T1, FLI1 (Homo sapiens, UniProt Q01543 1-452)
# T1 sequence: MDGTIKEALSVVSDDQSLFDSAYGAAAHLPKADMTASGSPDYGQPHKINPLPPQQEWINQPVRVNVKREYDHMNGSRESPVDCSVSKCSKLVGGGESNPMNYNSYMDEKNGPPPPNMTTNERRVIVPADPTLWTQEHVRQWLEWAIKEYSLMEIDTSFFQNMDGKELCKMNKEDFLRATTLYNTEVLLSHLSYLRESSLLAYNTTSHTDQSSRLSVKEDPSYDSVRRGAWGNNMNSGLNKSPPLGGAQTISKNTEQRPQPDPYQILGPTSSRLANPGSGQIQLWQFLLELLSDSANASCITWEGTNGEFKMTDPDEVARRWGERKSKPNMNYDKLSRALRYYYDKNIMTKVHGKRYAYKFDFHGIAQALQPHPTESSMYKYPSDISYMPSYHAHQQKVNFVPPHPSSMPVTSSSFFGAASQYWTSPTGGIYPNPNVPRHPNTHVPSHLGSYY
# In short: (§1)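 The binding signal reported is, for every hexamer, its read frequency for a factor over its read frequency for the tag-only sample. Reads came from pools of yeast-expressed, GST-fused human transcription factors on glutathione beads, barcoded with DNA and mixed with that sample, which were incubated with 200 nmole of a random double-stranded 16-mer DNA library in Tris/NaCl/DTT/glycerol buffer at room temperature for 30 min. After washing, the pools were crosslinked with 0.1% formaldehyde, proximity-ligated with BsaI/T4 ligase for 1 h at 37 °C, PCR-amplified and sequenced on an Illumina NextSeq500.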
# GABPA = molecular target: T2, GABPA (Homo sapiens, UniProt Q06546 1-454)
# T2 sequence: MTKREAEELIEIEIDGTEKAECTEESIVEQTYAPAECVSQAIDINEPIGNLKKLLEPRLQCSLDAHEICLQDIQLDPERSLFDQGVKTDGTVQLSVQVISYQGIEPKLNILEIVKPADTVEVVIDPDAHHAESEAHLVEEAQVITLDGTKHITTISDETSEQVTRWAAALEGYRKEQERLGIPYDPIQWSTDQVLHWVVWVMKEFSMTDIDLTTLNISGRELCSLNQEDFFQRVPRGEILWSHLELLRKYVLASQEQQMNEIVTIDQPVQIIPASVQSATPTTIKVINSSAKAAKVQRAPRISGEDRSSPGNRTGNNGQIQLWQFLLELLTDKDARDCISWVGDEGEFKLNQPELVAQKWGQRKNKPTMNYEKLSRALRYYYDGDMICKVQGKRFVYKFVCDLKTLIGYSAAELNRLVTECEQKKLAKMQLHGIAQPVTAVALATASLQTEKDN
# In short: as §1
# ERG = molecular target: T3, ERG (Homo sapiens, UniProt P11308 1-479)
# T3 sequence: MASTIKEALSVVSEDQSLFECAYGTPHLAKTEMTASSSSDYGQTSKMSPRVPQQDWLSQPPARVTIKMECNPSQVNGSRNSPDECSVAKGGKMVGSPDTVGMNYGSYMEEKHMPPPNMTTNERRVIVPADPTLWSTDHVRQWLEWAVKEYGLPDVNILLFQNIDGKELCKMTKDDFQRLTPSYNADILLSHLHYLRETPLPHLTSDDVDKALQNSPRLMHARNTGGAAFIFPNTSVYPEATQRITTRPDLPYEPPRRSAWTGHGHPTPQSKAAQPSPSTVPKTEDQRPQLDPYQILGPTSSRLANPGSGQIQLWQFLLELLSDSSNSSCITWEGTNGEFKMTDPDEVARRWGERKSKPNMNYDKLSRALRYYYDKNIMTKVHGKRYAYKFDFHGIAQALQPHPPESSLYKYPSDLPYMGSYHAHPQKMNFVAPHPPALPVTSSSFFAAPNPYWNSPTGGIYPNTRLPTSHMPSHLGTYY
# In short: as §1
# ELF1 = ELF1 (Homo sapiens, UniProt P32519 1-619)
# In short: as §1
# EHF = molecular target: T4, EHF (Homo sapiens, UniProt Q9NZC4 1-300)
# T4 sequence: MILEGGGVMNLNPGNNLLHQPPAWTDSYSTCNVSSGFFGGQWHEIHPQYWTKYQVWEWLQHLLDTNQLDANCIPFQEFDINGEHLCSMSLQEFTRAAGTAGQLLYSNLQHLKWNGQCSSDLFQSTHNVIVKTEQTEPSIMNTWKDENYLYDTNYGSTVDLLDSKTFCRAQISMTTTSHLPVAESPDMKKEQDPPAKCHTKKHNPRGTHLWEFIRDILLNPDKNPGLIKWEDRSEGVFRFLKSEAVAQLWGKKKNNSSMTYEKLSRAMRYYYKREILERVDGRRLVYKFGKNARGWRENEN
# In short: as §1
# SPI1 = SPI1 (Homo sapiens, UniProt P17947 1-270)
# In short: as §1
# SPIB = SPIB (Homo sapiens, UniProt Q01892 1-262)
# In short: as §1
# ELK3 = molecular target: T5, ELK3 (Homo sapiens, UniProt P41970 1-407)
# T5 sequence: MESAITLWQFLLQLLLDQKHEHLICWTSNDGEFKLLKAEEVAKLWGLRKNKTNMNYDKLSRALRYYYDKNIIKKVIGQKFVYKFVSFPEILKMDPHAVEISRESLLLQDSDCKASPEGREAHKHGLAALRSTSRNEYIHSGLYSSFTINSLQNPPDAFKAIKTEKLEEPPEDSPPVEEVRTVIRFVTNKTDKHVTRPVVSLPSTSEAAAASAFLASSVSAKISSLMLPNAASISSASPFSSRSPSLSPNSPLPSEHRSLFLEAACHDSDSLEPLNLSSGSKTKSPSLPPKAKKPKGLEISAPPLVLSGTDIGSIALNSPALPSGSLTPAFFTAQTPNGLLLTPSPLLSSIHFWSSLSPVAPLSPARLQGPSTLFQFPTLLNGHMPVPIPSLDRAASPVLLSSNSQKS
# In short: as §1
# FEV = molecular target: T6, FEV (Homo sapiens, UniProt Q99581 1-238)
# T6 sequence: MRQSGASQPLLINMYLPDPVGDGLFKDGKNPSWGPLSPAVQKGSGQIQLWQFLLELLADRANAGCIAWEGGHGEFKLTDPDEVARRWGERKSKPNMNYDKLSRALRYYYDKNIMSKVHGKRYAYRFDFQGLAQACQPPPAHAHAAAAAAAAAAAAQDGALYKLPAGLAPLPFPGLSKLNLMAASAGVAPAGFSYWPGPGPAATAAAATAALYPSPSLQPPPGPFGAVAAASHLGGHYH
# In short: as §1
# ETV5 = ETV5 (Homo sapiens, UniProt P41161 1-510)
# In short: as §1
# SPIC = molecular target: T7, SPIC (Homo sapiens, UniProt Q8N5J4 1-248)
# T7 sequence: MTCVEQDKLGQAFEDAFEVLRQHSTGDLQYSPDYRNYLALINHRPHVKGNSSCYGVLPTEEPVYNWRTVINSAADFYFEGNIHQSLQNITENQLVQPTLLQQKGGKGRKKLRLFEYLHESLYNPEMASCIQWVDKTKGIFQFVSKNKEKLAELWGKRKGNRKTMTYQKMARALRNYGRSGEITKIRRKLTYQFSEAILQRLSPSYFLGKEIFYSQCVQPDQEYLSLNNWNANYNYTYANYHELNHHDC
# In short: as §1
# ELF4 = ELF4 (Homo sapiens, UniProt Q99607 1-663)
# In short: as §1
# ETV1 = ETV1 (Homo sapiens, UniProt P50549 1-477)
# In short: as §1
# ERF = molecular target: T8, ERF (Homo sapiens, UniProt P50548 1-548)
# T8 sequence: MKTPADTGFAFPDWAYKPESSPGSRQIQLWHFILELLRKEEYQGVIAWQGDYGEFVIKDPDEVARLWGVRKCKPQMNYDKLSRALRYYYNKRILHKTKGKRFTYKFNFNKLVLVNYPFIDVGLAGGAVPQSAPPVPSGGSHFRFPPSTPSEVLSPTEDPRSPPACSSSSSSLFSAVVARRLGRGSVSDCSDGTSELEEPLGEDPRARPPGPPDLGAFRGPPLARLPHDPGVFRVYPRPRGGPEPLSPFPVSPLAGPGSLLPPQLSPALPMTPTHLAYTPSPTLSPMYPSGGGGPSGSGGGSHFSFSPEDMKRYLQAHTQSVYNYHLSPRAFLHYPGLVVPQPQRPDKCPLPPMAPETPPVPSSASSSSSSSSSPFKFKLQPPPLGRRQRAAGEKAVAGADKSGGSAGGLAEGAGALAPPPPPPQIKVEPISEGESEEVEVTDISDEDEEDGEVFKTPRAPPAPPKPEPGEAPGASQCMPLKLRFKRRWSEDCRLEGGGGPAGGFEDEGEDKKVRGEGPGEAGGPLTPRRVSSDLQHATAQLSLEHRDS
# In short: as §1
# ETV3L = molecular target: T9, ETV3L (Homo sapiens, UniProt Q6ZN32 1-361)
# T9 sequence: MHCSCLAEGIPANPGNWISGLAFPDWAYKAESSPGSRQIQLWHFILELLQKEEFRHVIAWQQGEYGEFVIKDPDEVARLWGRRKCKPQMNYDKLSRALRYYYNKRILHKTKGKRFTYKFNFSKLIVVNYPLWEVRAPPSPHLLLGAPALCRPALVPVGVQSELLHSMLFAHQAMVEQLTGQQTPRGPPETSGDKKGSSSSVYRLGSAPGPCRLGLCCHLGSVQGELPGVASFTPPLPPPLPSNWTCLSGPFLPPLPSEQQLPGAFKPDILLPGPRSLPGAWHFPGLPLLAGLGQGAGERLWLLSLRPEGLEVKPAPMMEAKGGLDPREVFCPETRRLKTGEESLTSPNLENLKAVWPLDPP
# In short: as §1
# ETS2 = molecular target: T10, ETS2 (Homo sapiens, UniProt P15036 1-469)
# T10 sequence: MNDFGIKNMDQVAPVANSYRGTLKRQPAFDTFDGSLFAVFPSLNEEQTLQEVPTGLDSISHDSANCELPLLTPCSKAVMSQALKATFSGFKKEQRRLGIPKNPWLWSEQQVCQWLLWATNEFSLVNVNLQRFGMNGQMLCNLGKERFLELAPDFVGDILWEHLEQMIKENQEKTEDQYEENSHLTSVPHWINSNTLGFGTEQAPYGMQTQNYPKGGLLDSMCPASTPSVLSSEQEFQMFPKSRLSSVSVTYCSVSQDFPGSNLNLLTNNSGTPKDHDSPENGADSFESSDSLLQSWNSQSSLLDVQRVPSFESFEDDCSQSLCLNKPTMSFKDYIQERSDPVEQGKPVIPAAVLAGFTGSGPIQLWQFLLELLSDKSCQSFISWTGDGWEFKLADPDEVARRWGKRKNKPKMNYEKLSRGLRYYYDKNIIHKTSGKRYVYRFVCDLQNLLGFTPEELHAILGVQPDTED
# In short: as §1
# SPDEF = molecular target: T11, SPDEF (Homo sapiens, UniProt O95238 1-335)
# T11 sequence: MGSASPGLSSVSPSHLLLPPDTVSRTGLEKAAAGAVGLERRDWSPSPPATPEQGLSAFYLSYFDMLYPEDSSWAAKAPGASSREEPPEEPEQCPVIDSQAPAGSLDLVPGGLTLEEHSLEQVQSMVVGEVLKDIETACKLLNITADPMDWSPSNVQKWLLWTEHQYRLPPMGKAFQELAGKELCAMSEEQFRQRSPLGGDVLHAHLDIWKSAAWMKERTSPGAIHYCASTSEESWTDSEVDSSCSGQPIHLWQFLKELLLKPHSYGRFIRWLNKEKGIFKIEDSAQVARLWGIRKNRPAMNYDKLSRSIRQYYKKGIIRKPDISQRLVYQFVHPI
# In short: as §1
# ETV3 = molecular target: T12, ETV3 (Homo sapiens, UniProt P41162-2 1-143)
# T12 sequence: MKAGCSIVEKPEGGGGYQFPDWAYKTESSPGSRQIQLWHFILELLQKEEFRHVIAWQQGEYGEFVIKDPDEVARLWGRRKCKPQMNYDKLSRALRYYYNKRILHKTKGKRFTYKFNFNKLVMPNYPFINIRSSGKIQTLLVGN
# In short: as §1
# ETV6 = ETV6 (Homo sapiens, UniProt P41212 1-452)
# In short: as §1
# ELF4, sequence (Q99607 whole entry): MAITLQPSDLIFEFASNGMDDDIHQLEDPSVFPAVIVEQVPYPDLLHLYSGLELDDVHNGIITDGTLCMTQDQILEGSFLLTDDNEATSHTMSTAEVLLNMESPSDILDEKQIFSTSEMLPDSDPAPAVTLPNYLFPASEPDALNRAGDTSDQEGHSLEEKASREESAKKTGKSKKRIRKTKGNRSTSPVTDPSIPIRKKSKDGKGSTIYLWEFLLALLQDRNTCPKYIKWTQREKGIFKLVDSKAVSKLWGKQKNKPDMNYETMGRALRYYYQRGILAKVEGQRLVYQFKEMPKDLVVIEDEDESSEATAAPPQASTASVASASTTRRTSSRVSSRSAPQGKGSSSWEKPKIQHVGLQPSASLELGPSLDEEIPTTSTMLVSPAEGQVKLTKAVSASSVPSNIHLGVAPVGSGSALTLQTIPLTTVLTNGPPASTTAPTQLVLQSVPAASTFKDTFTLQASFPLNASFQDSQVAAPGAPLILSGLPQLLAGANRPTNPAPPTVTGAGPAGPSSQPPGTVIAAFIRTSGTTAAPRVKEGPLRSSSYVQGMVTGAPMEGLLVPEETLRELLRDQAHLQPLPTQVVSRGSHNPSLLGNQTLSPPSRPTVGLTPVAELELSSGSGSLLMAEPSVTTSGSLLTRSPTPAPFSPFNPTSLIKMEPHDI
# SPIB, sequence (Q01892 whole entry): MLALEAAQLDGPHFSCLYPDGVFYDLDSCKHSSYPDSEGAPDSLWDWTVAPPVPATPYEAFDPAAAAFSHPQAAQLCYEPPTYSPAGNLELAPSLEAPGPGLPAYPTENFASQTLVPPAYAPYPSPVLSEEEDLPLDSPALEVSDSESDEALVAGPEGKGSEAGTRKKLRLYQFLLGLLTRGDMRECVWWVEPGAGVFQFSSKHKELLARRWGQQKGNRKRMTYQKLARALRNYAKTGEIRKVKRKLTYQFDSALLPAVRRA
# ETV5, sequence (P41161 whole entry): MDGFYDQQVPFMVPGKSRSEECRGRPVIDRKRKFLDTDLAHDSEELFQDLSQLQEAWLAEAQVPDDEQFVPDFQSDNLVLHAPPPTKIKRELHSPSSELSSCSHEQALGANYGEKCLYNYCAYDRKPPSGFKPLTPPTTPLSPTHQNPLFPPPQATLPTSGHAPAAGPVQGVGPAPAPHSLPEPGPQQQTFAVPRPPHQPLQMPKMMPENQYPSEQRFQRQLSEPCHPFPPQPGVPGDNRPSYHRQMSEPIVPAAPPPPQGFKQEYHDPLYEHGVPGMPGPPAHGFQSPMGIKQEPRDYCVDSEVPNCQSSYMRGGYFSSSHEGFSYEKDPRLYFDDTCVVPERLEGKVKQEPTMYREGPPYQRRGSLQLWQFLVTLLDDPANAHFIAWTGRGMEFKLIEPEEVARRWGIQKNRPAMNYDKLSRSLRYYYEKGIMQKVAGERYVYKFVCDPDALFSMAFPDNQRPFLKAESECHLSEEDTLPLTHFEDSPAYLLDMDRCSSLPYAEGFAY
# ETV1, sequence (P50549 whole entry): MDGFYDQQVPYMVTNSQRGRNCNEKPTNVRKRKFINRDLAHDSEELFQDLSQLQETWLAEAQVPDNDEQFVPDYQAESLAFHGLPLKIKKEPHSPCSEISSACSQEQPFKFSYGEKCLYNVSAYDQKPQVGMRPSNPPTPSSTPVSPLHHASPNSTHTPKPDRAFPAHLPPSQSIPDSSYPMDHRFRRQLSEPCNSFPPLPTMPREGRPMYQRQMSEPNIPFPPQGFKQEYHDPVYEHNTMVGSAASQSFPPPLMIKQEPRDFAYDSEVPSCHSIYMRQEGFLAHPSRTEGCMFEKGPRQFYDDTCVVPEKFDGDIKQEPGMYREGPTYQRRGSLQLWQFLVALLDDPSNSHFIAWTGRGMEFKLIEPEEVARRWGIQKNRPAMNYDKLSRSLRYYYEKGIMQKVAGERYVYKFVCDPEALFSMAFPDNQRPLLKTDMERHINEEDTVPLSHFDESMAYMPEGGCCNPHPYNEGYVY
# ELF1, sequence (P32519 whole entry): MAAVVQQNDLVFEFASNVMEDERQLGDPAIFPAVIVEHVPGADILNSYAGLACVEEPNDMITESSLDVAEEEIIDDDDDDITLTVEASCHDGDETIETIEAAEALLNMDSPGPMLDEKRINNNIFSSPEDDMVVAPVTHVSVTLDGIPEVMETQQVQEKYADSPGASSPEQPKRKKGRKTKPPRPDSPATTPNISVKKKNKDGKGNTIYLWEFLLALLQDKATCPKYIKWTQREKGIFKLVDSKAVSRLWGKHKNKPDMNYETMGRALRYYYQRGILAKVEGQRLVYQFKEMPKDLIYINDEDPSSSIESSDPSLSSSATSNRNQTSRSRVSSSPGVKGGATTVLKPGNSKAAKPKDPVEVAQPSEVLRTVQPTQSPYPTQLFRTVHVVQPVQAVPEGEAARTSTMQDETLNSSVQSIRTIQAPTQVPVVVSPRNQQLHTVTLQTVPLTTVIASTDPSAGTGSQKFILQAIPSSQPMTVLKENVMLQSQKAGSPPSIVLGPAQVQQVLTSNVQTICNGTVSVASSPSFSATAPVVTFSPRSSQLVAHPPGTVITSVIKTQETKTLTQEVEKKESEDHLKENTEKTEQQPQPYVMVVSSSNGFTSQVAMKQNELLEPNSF
# ETV6, sequence (P41212 whole entry): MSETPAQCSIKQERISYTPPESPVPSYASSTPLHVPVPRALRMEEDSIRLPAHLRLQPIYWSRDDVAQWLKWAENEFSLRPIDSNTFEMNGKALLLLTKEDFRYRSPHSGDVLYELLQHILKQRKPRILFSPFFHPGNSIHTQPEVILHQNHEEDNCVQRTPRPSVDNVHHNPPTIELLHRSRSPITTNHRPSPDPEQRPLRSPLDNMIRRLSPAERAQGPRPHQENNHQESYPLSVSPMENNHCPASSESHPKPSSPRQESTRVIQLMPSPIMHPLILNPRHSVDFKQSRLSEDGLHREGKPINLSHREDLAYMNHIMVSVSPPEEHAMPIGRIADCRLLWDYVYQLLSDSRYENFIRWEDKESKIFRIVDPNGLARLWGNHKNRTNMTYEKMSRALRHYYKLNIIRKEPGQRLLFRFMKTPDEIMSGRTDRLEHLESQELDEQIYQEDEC
sequence,measurement,setting,value
AAAGCG,binding signal,FLI1,"1.01 fold enrichment (6-mer frequency, TF over GST control)"
same,binding signal,GABPA,"1.03 fold enrichment (6-mer frequency, TF over GST control)"
same,binding signal,ERG,"1.09 fold enrichment (6-mer frequency, TF over GST control)"
same,binding signal,ELF1,"1.06 fold enrichment (6-mer frequency, TF over GST control)"
same,binding signal,EHF,"1.1 fold enrichment (6-mer frequency, TF over GST control)"
same,binding signal,SPI1,"1.53 fold enrichment (6-mer frequency, TF over GST control)"
same,binding signal,SPIB,"1.1 fold enrichment (6-mer frequency, TF over GST control)"
same,binding signal,ELK3,"1.08 fold enrichment (6-mer frequency, TF over GST control)"
same,binding signal,FEV,"1.06 fold enrichment (6-mer frequency, TF over GST control)"
same,binding signal,ETV5,"1.18 fold enrichment (6-mer frequency, TF over GST control)"
same,binding signal,SPIC,"1.08 fold enrichment (6-mer frequency, TF over GST control)"
same,binding signal,ELF4,"1.11 fold enrichment (6-mer frequency, TF over GST control)"
same,binding signal,ETV1,"1.05 fold enrichment (6-mer frequency, TF over GST control)"
same,binding signal,ERF,"1.13 fold enrichment (6-mer frequency, TF over GST control)"
same,binding signal,ETV3L,"1.04 fold enrichment (6-mer frequency, TF over GST control)"
same,binding signal,ETS2,"1.04 fold enrichment (6-mer frequency, TF over GST control)"
same,binding signal,SPDEF,"1.03 fold enrichment (6-mer frequency, TF over GST control)"
same,binding signal,ETV3,"1.14 fold enrichment (6-mer frequency, TF over GST control)"
same,binding signal,ETV6,"1.1 fold enrichment (6-mer frequency, TF over GST control)"
